Rows were chosen to be rich in hits. Some 2.1% of all compounds tested hit in one or more screens of this group.
Giardia kill – Small Molecules that selectively kill Giardia lamblia: qHTS | AID 540267, 2011 | 340,000 compounds, 0.15% hits | activity change, % at 7.66 µM, hits read low | Giardia lamblia trophozoite viability; in the data active means activity change below about -80%; inconclusive means between about -30% and that limit;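 further: parasites exposed to compound for two days anaerobically before the ATP read; on the % scale 0 is the no-effect control and ±100 the full control effect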
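Giardia trophozoites, 100 cells per well, were exposed to compounds for 48 hrs at 37 deg C under anaerobic conditions; viability was then read as ATP content by bioluminescence after 15-30 min at room temperature.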
p53 reactivation – qHTS assay for re-activators of p53 using a Luc reporter; AID 504706, 2011; H1299 p53-A138V BP100-luciferase reporter, luminescence, 24 h; 320,000 compounds, 0.063% hits; Potency, µM (titrated, usually from 92.2 µM), inactives show top-dose activity change, positive = activation, most hits filed as activators; further: potency means the concentration at half of the fitted maximal effect; % of control where 0% means no effect; nearly all actives have a fitted effect of over 45% in size
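p53-null H1299 cells stably carrying temperature-sensitive p53-A138V and a BP100-luciferase reporter were pinned with compounds (4-point, 1:5 series) and held 24 hrs at 37 deg C. Luminescence was read 10 min after detection reagent.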
ClpP mod – qHTS Assay for Activators of ClpP. ATP-dependent Clp protease proteolytic subunit (Bacillus subtilis (strain 168)), P80244. purified B. subtilis ClpP, FRET peptide cleavage, 20 min. Potency, µM (top dose mostly 57.5 µM), inactives show top-dose activity change, negative = active. 340,000 compounds, 1.9% hits; active means well fitted falling curve with a large enough effect; inconclusive means small, poorly fitted or top-dose-only effect; inactive means no such curve, though single readings can be large or run the other way; further: potency means the concentration at half of the fitted maximal effect; the source files actives as falling curves though it sought activators and does not explain the sign; nearly all actives have a fitted effect of over 65% in size
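Buffer: 100 mM Tris/HCl pH8, 100 mM KCl, 0.05% low protease BSA, 2.5% glycerol, 0.01% Tween-20. ClpP 10 microg/mL final; 20 min RT; delta FRET normalized to ADEP and DMSO controls.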
uPA surface inh – qHTS for Inhibitors of Cell Surface uPA Generation | cell surface uPA generation assay, qHTS | Potency, µM (series often up to 38.3 µM), for inactives: at the top dose activity change, negative = inhibition, actives largely listed as inhibitors | 330,000 compounds, 0.31% hits | AID 540303, 2011; active means well fitted inhibition curve with a large enough effect; inconclusive means small, poorly fitted or top-dose-only effect; inactive means no such curve, though single readings can be large or run the other way; tested in mouse RAW 264.7 cells; further: potency means the concentration at half of the fitted maximal effect; on the % scale 0 is the no-effect control and ±100 the full control effect; nearly all actives have a fitted effect of over 55% in size
Mito fusion yeast – qHTS Assay for Small Molecule Inhibitors of Mitochondrial Division or Activators of Mitochondrial Fusion | S. cerevisiae fusion-defective mutant growth rescue, CellTiterGlo 48 h | Potency, µM (top dose mostly 46.1 µM), for the others: at the highest dose growth rescue (activation), most hits filed as activators | 320,000 compounds, 0.23% hits | AID 485298, 2010; further: potency means the concentration at half of the fitted maximal effect; % of control where 0% means no effect; nearly all actives have a fitted effect of over 45% in size
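Luminescent cell viability in 1536-well qHTS format served as the measure of rescued growth in ts fusion-mutant S. cerevisiae cultured on non-fermentable YPEG for 48 hours at 37C.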
B2AR arrestin – qHTS assay of beta-arrestin-biased ligands of beta2-adrenergic receptor | beta-arrestin recruitment to beta2AR, cell-based reporter | Potency, µM (series often up to 46.1 µM), without a hit: at the top dose activation, usual class: activators | 330,000 compounds, 0.02% hits | AID 492947, 2010;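 further: potency means the concentration at half of the fitted maximal effect; 0% = DMSO controls and full agonism = EC100 isoproterenol or metaproterenol; nearly all actives have a fitted effect of over 65% in size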
Target sequence (P07550 whole entry, looked up): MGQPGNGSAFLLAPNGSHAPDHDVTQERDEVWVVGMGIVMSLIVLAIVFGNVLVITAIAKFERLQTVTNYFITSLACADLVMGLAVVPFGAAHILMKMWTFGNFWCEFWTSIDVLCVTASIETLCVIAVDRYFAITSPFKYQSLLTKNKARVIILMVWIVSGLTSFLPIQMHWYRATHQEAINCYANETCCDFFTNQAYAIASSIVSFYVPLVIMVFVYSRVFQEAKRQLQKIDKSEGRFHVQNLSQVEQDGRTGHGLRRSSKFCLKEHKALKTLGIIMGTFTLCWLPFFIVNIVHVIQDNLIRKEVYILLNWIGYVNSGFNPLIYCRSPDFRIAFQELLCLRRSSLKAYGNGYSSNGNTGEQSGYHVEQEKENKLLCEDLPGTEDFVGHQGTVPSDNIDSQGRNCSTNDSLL
* hit, by the source's call; ? = inconclusive; . = not tested or not shown. Unless noted, the call rests on the fitted dose curve; in most records, active means well fitted curve in the direction sought with a large enough effect; inconclusive means small, poorly fitted or top-dose-only effect, or another doubt; inactive means no such curve, though single readings can be large; an effect the other way counts as inactive or inconclusive.

SMILES	Giardia kill	p53 reactivation	ClpP mod	uPA surface inh	Mito fusion yeast	B2AR arrestin
CN(C(=O)c1cccs1)c1ccccc1C(=O)O	5	-4%	20µM*	1%	-6%	0%
Cc1cc(Nc2cccc(Cl)c2)nc2ccc(NC(=O)c3ccc(F)cc3Cl)cc12	.	.	28µM*	.	.	.
O=C(Oc1csc(=S)n1C(=O)c1ccccc1)c1ccccc1	-2	-3%	8.9µM*	0%	6%	0%
CCOc1ccc(NC(=O)C2CCCN(S(=O)(=O)c3cccc4nonc34)C2)cc1 (centres undefined)	.	.	1%	.	.	.
c1ccc(-c2nnc(-c3c[nH]c4ccccc34)nc2-c2ccccc2)cc1	-9	-4%	-2%	5%	4%	3%
CCOC(=O)c1nnn(-c2ccc([N+](=O)[O-])cc2[N+](=O)[O-])c1C	?	-4%	1%	8.9µM*	12%	0%
CC(=O)Nc1ccc(S(=O)(=O)NCC2CCC(C(=O)NCc3ccccc3)CC2)cc1 (centres undefined)	8	3%	2%	3%	5%	0%
CCc1nn(CC(=O)NC(C)C)c(=O)c2cc3cc(F)ccc3n12	.	.	-24%	.	.	.
CCCN(c1ccccc1F)S(=O)(=O)c1cc(-c2cc(C)no2)ccc1C	.	.	1%	.	.	.
CC(Oc1ccc(-c2ccccc2)cc1)C(=O)N1CCOCC1 (centres undefined)	-4	12%	25µM*	0%	1%	-1%
COc1ccccc1NC(c1ccc(Cl)cc1)c1nnc(-c2cccc(F)c2)o1 (centres undefined)	.	.	-4%	.	.	.
Cc1ncc(CO)c(/C=N/NC(=O)c2cc3c(s2)CCCC3)c1O	?	13%	-24%	6.3µM*	1%	0%
N#Cc1ccc(C(=O)CSc2n[nH]c(=O)n2Cc2ccco2)cc1	-8	1%	28µM*	4%	-2%	-1%
O=[N+]([O-])c1cccc(/C=C/c2nc[nH]c2[N+](=O)[O-])c1	-81*	1%	2%	-2%	-1%	1%
CCC1OC2(C)OC(=N)C1(C#N)C(C#N)(C#N)C2c1ccccc1 (centres undefined)	10	-4%	22µM*	0%	0%	-1%
CCOC(=O)c1cc2c(=O)n3ccccc3nc2n(CCOC)c1=NC(=O)c1ccncc1	9	-17%	13µM*	-2%	2%	0%
Cc1ccc(CNc2ncnc3c2c(-c2ccccc2)cn3-c2ccccc2)cc1	.	.	28µM*	.	.	.
Cc1cc(C)cc(OCc2cc(=O)n3c4c(sc3n2)CCCC4)c1	.	.	-3%	.	.	.
O=C(COC(=O)COc1ccccc1)Nc1ncc([N+](=O)[O-])s1	-26	?	2%	-1%	1%	0%
COC(=O)c1ccc2c(=O)n(CCCCCC(=O)NCc3ccccn3)c(=O)[nH]c2c1	1	0%	32µM*	1%	1%	0%
CCOC(=O)N1CCC2(CC1)OC(=O)C(C)=C2C(=O)NCc1cccc(F)c1	.	.	1%	.	.	.
CCc1nc(SCc2ccc(Cl)cc2)n[nH]1	-2	4%	0%	3%	9%	0%
Cc1cccc(C)c1-n1nnnc1C(c1cc2ccccc2o1)N1CCN(C/C=C/c2ccccc2)CC1 (centres undefined)	.	.	2%	.	.	.
